Reference: PubChem BioAssay AID1159580 (chemical genetic matrix, 2015)
About 2,000 (36%) of roughly 5,500 compounds were called active. Inconclusive results (about 18%) are left out. Cut-off read from the data, not from the text of the source: active = normalized growth mostly below about 0.91 (no sharp cut-off); inconclusive = no clear call, values can overlap the other calls; inactive = mostly above about 0.92. The list shows a part of the results.

Experiment: chemical genetic growth profiling, strain panel (AID 1159580);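 note: tested at 20 µM; growth read once vehicle control cultures reached saturation at 30 °C; 1 = growth at the plate median or of vehicle wells; lower values mean less growth of the strain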
Details: growth OD
[1] = S. cerevisiae deletion strains, locus YAL013W, strain DEP1, hits give low values
[2] = S. cerevisiae deletion strains, locus YDR150W, strain NUM1, hits give low values
[3] = S. cerevisiae deletion strains, locus YJR075W, strain HOC1, hits give low values
[4] = S. cerevisiae deletion strains, locus YMR263W, strain SAP30, hits give low values
[5] = S. cerevisiae deletion strains, locus YNL153C, strain GIM3, hits give low values
[6] = S. cerevisiae deletion strains, locus YNL322C, strain KRE1, hits give low values
[7] = S. cerevisiae deletion strains, locus YPL055C, strain LGE1, hits give low values
[8] = S. cerevisiae deletion strains, locus YBR229C, strain ROT2, hits give low values
[9] = S. cerevisiae deletion strains, locus YDL101C, strain DUN1, hits give low values
[10] = S. cerevisiae deletion strains, locus YEL061C, strain CIN8, hits give low values
[11] = S. cerevisiae deletion strains, locus YHR030C, strain SLT2, hits give low values
[12] = S. cerevisiae deletion strains, locus YJR043C, strain POL32, hits give low values
[13] = S. cerevisiae deletion strains, locus YLR039C, strain RIC1, hits give low values
[14] = S. cerevisiae deletion strains, locus YLR262C, strain YPT6, hits give low values

Measured: normalized growth

NC(=O)CCC(N)C(=O)O (stereo not given)
inactive: [1] 1.02 | S. cerevisiae deletion strains, locus YAL040C, strain CLN3, hits give low values 0.998 | S. cerevisiae deletion strains, locus YCL061C, strain MRC1 (second series), hits give low values 1 | [2] 0.999 | S. cerevisiae deletion strains, locus YDR363W, strain ESC2, hits give low values 1.01 | S. cerevisiae deletion strains, locus YER002W, strain NOP16, hits give low values 1.02 | S. cerevisiae deletion strains, locus YGR229C, strain SMI1, hits give low values 1.04 | [3] 1.01 | [4] 0.997 | S. cerevisiae deletion strains, locus YNL128W, strain TEP1, hits give low values 0.987 | [5] 0.99 | S. cerevisiae deletion strains, locus YNL175C, strain NOP13, hits give low values 0.996 | S. cerevisiae deletion strains, locus YNL197C, strain WHI3, hits give low values 0.997 | S. cerevisiae deletion strains, locus YNL224C, strain SQS1, hits give low values 0.993 | [6] 1.01 | S. cerevisiae deletion strains, locus YOR083W, strain WHI5 (second series), hits give low values 1.01 | [7] 1.03

BrC12CC3CC(CC(C3)C1)C2
inactive: [1] 1 | [8] 1.02 | [9] 1.01 | [2] 0.961 | [10] 1.01 | S. cerevisiae deletion strains, locus YGR078C, strain PAC10, hits give low values 0.997 | [11] 1.05 | S. cerevisiae deletion strains, locus YHR087W, strain rtc3, hits give low values 0.971 | [12] 1.02 | [3] 1.03 | S. cerevisiae deletion strains, locus YKL190W, strain CNB1, hits give low values 1 | [13] 1.02 | S. cerevisiae deletion strains, locus YLR058C, strain SHM2 (second series), hits give low values 1.02 | S. cerevisiae deletion strains, locus YLR085C, strain ARP6, hits give low values 1.01 | [14] 1.02 | S. cerevisiae deletion strains, locus YML094W, strain GIM5, hits give low values 0.997 | S. cerevisiae deletion strains, locus YMR219W, strain ESC1, hits give low values 1 | [4] 0.975 | [5] 1.02 | S. cerevisiae deletion strains, locus YNL298W, strain CLA4 (second series), hits give low values 0.996 | [6] 1.01 | S. cerevisiae deletion strains, locus YNR030W, strain Alg12, hits give low values 0.999 | S. cerevisiae deletion strains, locus YOL006C, strain TOP1, hits give low values 1.01 | [7] 1.03 | S. cerevisiae deletion strains, locus YPL241C, strain CIN2, hits give low values 1 | S. cerevisiae deletion strains, locus YPR135W, strain CTF4, hits give low values 0.99

CC1CC2C(C(O)CC3(C)C2CCC3(O)C(=O)COC(=O)CCC(=O)O)C2(C)C=CC(=O)C=C12 (stereo not given)
inactive: S. cerevisiae deletion strains, locus YBR021W, strain FUR4, hits give low values 1.08 | [8] 1 | S. cerevisiae deletion strains, locus YCL029C, strain bik1, hits give low values 0.97 | S. cerevisiae deletion strains, locus YDL035C, strain GPR1, hits give low values 1.01 | S. cerevisiae deletion strains, locus YDL074C, strain BRE1, hits give low values 1.01 | [9] 1.01 | S. cerevisiae deletion strains, locus YDL185W, strain tfp1, hits give low values 0.959 | S. cerevisiae deletion strains, locus YDL192W, strain arf1, hits give low values 0.982 | S. cerevisiae deletion strains, locus YDR101C, strain arx1, hits give low values 0.993 | [2] 1 | S. cerevisiae deletion strains, locus YDR162C, strain NBP2, hits give low values 1.02 | S. cerevisiae deletion strains, locus YDR318W, strain mcm21, hits give low values 0.989 | S. cerevisiae deletion strains, locus YDR388W, hits give low values 0.997 | S. cerevisiae deletion strains, locus YDR502C, strain sam2, hits give low values 0.982 | [10] 1.01 | S. cerevisiae deletion strains, locus YER110C, hits give low values 0.977 | S. cerevisiae deletion strains, locus YER155C, strain BEM2, hits give low values 1.01 | S. cerevisiae deletion strains, locus YER167W, strain BCK2, hits give low values 1.01 | S. cerevisiae deletion strains, locus YGL078C, strain dbp3, hits give low values 0.984 | S. cerevisiae deletion strains, locus YGL086W, strain mad1, hits give low values 1 | S. cerevisiae deletion strains, locus YGL248W, strain PDE1, hits give low values 1.01 | S. cerevisiae deletion strains, locus YGR135W, strain pre9, hits give low values 0.982 | S. cerevisiae deletion strains, locus YGR252W, strain gcn5, hits give low values 0.992 | [11] 0.987 | S. cerevisiae deletion strains, locus YHR079C, strain IRE1 (second series), hits give low values 0.979 | S. cerevisiae deletion strains, locus YHR094C, strain hxt1, hits give low values 0.994 | S. cerevisiae deletion strains, locus YHR129C, strain ARP1, hits give low values 0.999 | S. cerevisiae deletion strains, locus YHR200W, strain rpn10, hits give low values 0.987 | S. cerevisiae deletion strains, locus YIL066C, strain RNR3, hits give low values 1.03 | S. cerevisiae deletion strains, locus YIL073C, strain SPO22, hits give low values 0.973 | S. cerevisiae deletion strains, locus YIL125W, strain kgd1, hits give low values 0.983 | S. cerevisiae deletion strains, locus YIR030C, strain dcg1, hits give low values 0.978 | S. cerevisiae deletion strains, locus YJL095W, strain BCK1, hits give low values 1.05 | S. cerevisiae deletion strains, locus YJL134W, strain LCB3, hits give low values 0.999 | S. cerevisiae deletion strains, locus YJL168C, strain set2, hits give low values 0.979 | S. cerevisiae deletion strains, locus YJL187C, strain SWE1 (second series), hits give low values 1.02 | [12] 1.04 | [3] 1 | S. cerevisiae deletion strains, locus YKL009W, strain mrt4, hits give low values 0.97 | S. cerevisiae deletion strains, locus YKL068W, hits give low values 0.968 | S. cerevisiae deletion strains, locus YKL085W, strain MDH1 (second series), hits give low values 0.994 | S. cerevisiae deletion strains, locus YKL085W, strain MDH1, hits give low values 0.994 | S. cerevisiae deletion strains, locus YKR001C, strain vps1, hits give low values 0.984 | [13] 1.03 | S. cerevisiae deletion strains, locus YLR058C, strain SHM2, hits give low values 0.999 | S. cerevisiae deletion strains, locus YLR102C, strain apc9, hits give low values 0.991 | [14] 0.98 | S. cerevisiae deletion strains, locus YLR268W, strain sec22, hits give low values 0.99 | S. cerevisiae deletion strains, locus YLR330W, strain CHS5, hits give low values 0.987 | S. cerevisiae deletion strains, locus YLR342W, strain FKS1 (second series), hits give low values 1.04 | S. cerevisiae deletion strains, locus YLR371W, strain rom2, hits give low values 0.979 | S. cerevisiae deletion strains, locus YLR418C, strain cdc73, hits give low values 1.02 | S. cerevisiae deletion strains, locus YML016C, strain PPZ1, hits give low values 1.01 | S. cerevisiae deletion strains, locus YML032C, strain rad52, hits give low values 1 | S. cerevisiae deletion strains, locus YML124C, strain tub3, hits give low values 0.987 | S. cerevisiae deletion strains, locus YMR078C, strain ctf18, hits give low values 0.979 | S. cerevisiae deletion strains, locus YMR223W, strain ubp8, hits give low values 0.981 | [4] 1.02 | S. cerevisiae deletion strains, locus YMR307W, strain GAS1, hits give low values 1.13 | S. cerevisiae deletion strains, locus YNL067W, strain RPL9B, hits give low values 1.03 | [5] 1.03 | S. cerevisiae deletion strains, locus YNL233W, strain BNI4, hits give low values 1.04 | S. cerevisiae deletion strains, locus YNL250W, strain rad50, hits give low values 0.966 | S. cerevisiae deletion strains, locus YNL271C, strain bni1, hits give low values 0.999 | S. cerevisiae deletion strains, locus YNL298W, strain CLA4, hits give low values 0.993 | S. cerevisiae deletion strains, locus YNL307C, strain MCK1, hits give low values 0.987 | [6] 1.01 | S. cerevisiae deletion strains, locus YNR052C, strain pop2, hits give low values 0.982 | S. cerevisiae deletion strains, locus YOL012C, strain htz1 0.933 | S. cerevisiae deletion strains, locus YOL147C, strain pex11, hits give low values 0.993 | S. cerevisiae deletion strains, locus YOR061W, strain CKA2, hits give low values 1 | S. cerevisiae deletion strains, locus YOR069W, strain VPS5, hits give low values 1 | S. cerevisiae deletion strains, locus YOR136W, strain idh2, hits give low values 0.99 | S. cerevisiae deletion strains, locus YOR144C, strain elg1, hits give low values 1 | S. cerevisiae deletion strains, locus YOR184W, strain ser1, hits give low values 1.01 | S. cerevisiae deletion strains, locus YOR316C, strain cot1, hits give low values 1 | S. cerevisiae deletion strains, locus YPR119W, strain clb2, hits give low values 0.986 | S. cerevisiae deletion strains, locus YPR141C, strain kar3, hits give low values 0.972 | S. cerevisiae deletion strains, locus YPR163C, strain tif3, hits give low values 0.985 | S. cerevisiae deletion strains, locus YPR167C, strain met16, hits give low values 0.969 | S. cerevisiae deletion strains, strain wtn01, hits give low values 0.995 | S. cerevisiae strains, strain wild type, hits give low values 1.01
